Some test systems named below: EKVX NSCLC; SN12C renal; UO-31 renal; TK-10 renal; ACHN renal; CAKI-1 renal; A498 renal; CCRF-CEM leukemia; MOLT-4 leukemia.
What all share (assay): NCI-60 one-dose screen, 48 h (100 = growth as untreated, 0 = no growth, -100 = all killed)
What all share (conditions): 10 µM unless noted

This passage reports growth results from PubChem BioAssay (NCI).

About 83,000 compounds went through this panel and 20% of them were active in at least one assay; those are over-represented in the sample as a whole.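 Compound tested at a single concentration for 48 hours in 96-well plates; a percent growth value below 10 was scored as active.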 A number with no mark means an inactive call. The source made the active and inactive calls.

As to `C=C1CC[C@@H](C(=O)OC)Cc2nc(C)ccc21`, the growth in the experiment on EKVX NSCLC was 99.8%; in the experiment with SN12C renal it was 96.4%; with UO-31 renal it was 93.6%; in the experiment on TK-10 renal it was 101%; with ACHN renal, 103%; with CAKI-1 renal, 90.9%. Further, the figures for the growth with A498 renal, in the experiment with CCRF-CEM leukemia and with MOLT-4 leukemia were 106%, 102% and 101%, respectively.

In the case of `C=C1C(=O)O[C@H]2[C@H]1CC/C(COC(=O)NCc1c[nH]c3ccccc13)=C\CC[C@@]1(C)O[C@@H]21`, the growth with EKVX NSCLC was 84.2%; with SN12C renal, 44.4%; in the experiment with UO-31 renal, -62.7% (active); in the experiment with TK-10 renal it was 34.3%; in the experiment with ACHN renal, -36.2% (active); in the experiment with A498 renal it was 102%. In addition, the growth was 7.29% (active) with CCRF-CEM leukemia and 1.16% (active) in the experiment on MOLT-4 leukemia.

`CCCCC[C@H]1CC=C2C(=O)C=C[C@@H]2CC=CCCCC(=O)O[C@@H](CCCCC)CC=C2C(=O)C=C[C@@H]2CC=CCCCC(=O)O[C@@H](CCCCC)CC=C2C(=O)C=C[C@@H]2CC=CCCCC(=O)O1`: the growth in the experiment with EKVX NSCLC was 22.4% [8.75 µM]; with SN12C renal, -10.5% [8.75 µM] (active); in the experiment with UO-31 renal it was -96.7% [8.75 µM] (active); in the experiment with TK-10 renal, 31.6% [8.75 µM]; in the experiment on ACHN renal, -11.6% [8.75 µM] (active); in the experiment with A498 renal, -13.8% [8.75 µM] (active). The growth was 7.92% [8.75 µM] (active) in the experiment with CCRF-CEM leukemia and 3.57% [8.75 µM] (active) in the experiment with MOLT-4 leukemia.

`COC(=O)C(N)CSC(c1ccccc1)(c1ccccc1)c1ccccc1` (stereo not given): the growth in the experiment with SN12C renal was 39.9%; with UO-31 renal, 52.6%; with TK-10 renal it was 49.5%; in the experiment on ACHN renal, 57%; in the experiment with A498 renal it was 34.1%; in the experiment on CCRF-CEM leukemia, 13.7%. The growth with MOLT-4 leukemia was 8.4% (active).

As for `Cc1cc(Cl)c2c(N(C)C)cccc2n1`, the growth was 102% with SN12C renal; 91.1% with UO-31 renal; 125% with TK-10 renal; 112% in the experiment on ACHN renal; 99.9% in the experiment on CAKI-1 renal; 92.1% in the experiment with A498 renal. Besides, in the experiment on CCRF-CEM leukemia, the growth was 89.8%.

Regarding `O=C1c2ccccc2NC(c2cn(-c3ccccc3)nc2-c2cccs2)N1Cc1ccccc1` (stereo not given), the growth in the experiment on EKVX NSCLC was 72.1%; in the experiment with SN12C renal, 90.8%; with UO-31 renal, 57.5%; with TK-10 renal, 91.1%; with ACHN renal it was 86.2%; in the experiment on A498 renal, 84%. In addition, the growth was 95.6% in the experiment on CCRF-CEM leukemia and 55.1% in the experiment on MOLT-4 leukemia.

As for `OCC(CO)(CCl)CCl`, the growth in the experiment with EKVX NSCLC was 104%; with SN12C renal, 98.3%; in the experiment on UO-31 renal, 104%; in the experiment with TK-10 renal it was 95%; in the experiment on ACHN renal, 104%; in the experiment with CAKI-1 renal it was 95%. For the same molecule, the growth in the experiment with A498 renal was 111%; in the experiment with CCRF-CEM leukemia, 90.4%; with MOLT-4 leukemia it was 91.1%.

Turning to `CC(=O)Nc1cc(F)cc(C(F)(F)F)c1Cl`, the growth in the experiment on EKVX NSCLC is 98%; in the experiment on SN12C renal, 105%; in the experiment on UO-31 renal, 92.8%; with TK-10 renal, 104%; in the experiment on ACHN renal it was 99.3%; in the experiment with CAKI-1 renal, 91.5%. Besides, the growth in the experiment on A498 renal is 100%; in the experiment on CCRF-CEM leukemia it was 102%; with MOLT-4 leukemia, 105%.

Regarding `C=C1C(=O)O[C@H]2[C@H]1CC/C(COC(=O)NCCc1c[nH]c3ccccc13)=C\CC[C@@]1(C)O[C@@H]21`, the growth is 69.2% with EKVX NSCLC; -0.18% (active) with SN12C renal; -100% (active) in the experiment with UO-31 renal; -20.7% (active) with TK-10 renal; -93.7% (active) in the experiment with ACHN renal; 80.8% in the experiment with A498 renal. Also, the growth is 3.28% (active) in the experiment on CCRF-CEM leukemia and -3.9% (active) in the experiment with MOLT-4 leukemia.

Regarding `O=C1c2ccccc2C(=Cc2ccccc2)c2ccccc21`, the growth was 11.3% with EKVX NSCLC; 22.3% with SN12C renal; 28% in the experiment with UO-31 renal; -7.83% (active) with TK-10 renal; 28.1% in the experiment on ACHN renal; -17.4% (active) in the experiment with A498 renal. In addition, the growth with CCRF-CEM leukemia was 11.7%; in the experiment on MOLT-4 leukemia it was 17.3%.

For `CN(C)c1ccc(N=C2C=CC(=O)C=C2)cc1`, the growth is 75.3% in the experiment on EKVX NSCLC; 92% in the experiment with SN12C renal; 73.7% with UO-31 renal; 111% with TK-10 renal; 69.3% in the experiment on ACHN renal; 81% with CAKI-1 renal. Also, the growth with A498 renal was 93.1%; in the experiment with CCRF-CEM leukemia it was 75.5%; in the experiment on MOLT-4 leukemia, 51.3%.

For the molecule `CCCCC/C(=C\c1ccccc1)C1OC(C)C(C)O1` (stereo not given), the growth with EKVX NSCLC is 103%; in the experiment on SN12C renal, 97.2%; in the experiment on UO-31 renal it was 101%; with TK-10 renal, 91%; in the experiment with ACHN renal, 101%; with CAKI-1 renal, 93.6%. The values for the growth with A498 renal, with CCRF-CEM leukemia and in the experiment on MOLT-4 leukemia were 105%, 97.2% and 110%, respectively.

`CC[C@H](CC[C@@H](C)[C@H]1CC[C@H]2[C@@H]3/C(=C/c4cccnc4)C(=O)C4=CC(=O)CC[C@]4(C)[C@H]3CC[C@]12C)C(C)C`: the growth in the experiment with EKVX NSCLC was 99%; in the experiment on UO-31 renal, 65.4%; in the experiment with TK-10 renal, 112%; with ACHN renal, 93.9%; with CAKI-1 renal it was 77.9%; in the experiment on A498 renal it was 98.3%. The growth was 43.4% with CCRF-CEM leukemia and 67.5% in the experiment with MOLT-4 leukemia.

Turning to `O=C1c2cc3c(cc2-c2c1c1ccc(Cl)cc1c(=O)n2C[C@H](O)[C@@H](O)[C@H](O)CO)OCO3`, the growth was 20.5% in the experiment with EKVX NSCLC; -5.37% (active) with SN12C renal; -71.6% (active) in the experiment with UO-31 renal; -48.7% (active) in the experiment with TK-10 renal; -58.7% (active) with ACHN renal; -8.82% (active) in the experiment on CAKI-1 renal. Further, the growth in the experiment with A498 renal was -77% (active); in the experiment with CCRF-CEM leukemia, 8.41% (active); in the experiment on MOLT-4 leukemia, 2.33% (active).

On to `O=C1C(Cl)=C(Nc2ccc(S(=O)(=O)c3ccc(NC4=C(Cl)C(=O)c5ccccc5C4=O)cc3)cc2)C(=O)c2ccccc21`, for which the growth in the experiment with EKVX NSCLC is 59.1%; in the experiment with SN12C renal, 56.2%; with UO-31 renal, -62.4% (active); in the experiment on TK-10 renal, -58.7% (active); in the experiment on ACHN renal, -7.78% (active); in the experiment on CAKI-1 renal it was -21.3% (active). Further, the growth was 66.2% in the experiment with A498 renal, 21.1% in the experiment on CCRF-CEM leukemia and 19% in the experiment with MOLT-4 leukemia.
